In PubChem BioAssay AID624114 (Johns Hopkins Ion Channel Center, 2012) one finds outcome data, which are given here for 127 molecules.

Each structure is given as a SMILES string. Among all 4,000 compounds or so, about 15 (0.4%) were called active.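 The calls were made as follows: active = calcium fluorescence ratio, averaged over duplicates, at least 3 SD of the buffer-well ratio, meaning a nonspecific response in receptor-free cells; inactive = the rest.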 Not all results are given here.

The assay can be described thus: nonspecific Ca2+ flux in HEK293 lacking MrgX1 – cell-based, Fluo-4 calcium flux, duplicate, counter-screen for MrgX1 allosteric activator project, primary screen (AID 624114). The conditions noted are these: parental HEK293 calcium flux, Fluo-4 fluorescence ratio; at 10 µM.
As for `COc1cc(C2/C(=C(\O)c3ccc4c(c3)CC(C)O4)C(=O)C(=O)N2Cc2ccco2)ccc1O` (configuration not stated), the result was inactive.
`CCc1nnc(NC(=O)CSc2nc3c(c(=O)n2-c2ccccc2OC)SCC3)s1`: the outcome was inactive.
Then `N=C(N)SCc1cccc2ccccc12`, with “inactive”; and `CCCCC(=O)NNC(=S)NC(=O)C(c1ccccc1)c1ccccc1`, with “inactive”; and `Cc1occc1C(=O)Nc1nnc(-c2ccncc2)s1`, with “inactive”.
Take `Cc1ccc2nc(-c3ccc(NC(=O)c4cccnc4)cc3)oc2c1`: the result was inactive.
For the molecule `COCCNC(=O)C1CCN(S(=O)(=O)c2ccc3c(c2)OCCO3)CC1`, the outcome was inactive.
Take `CCN(CC)c1ccc(C2C3CCCCC3(O)CCN2CC(=O)Nc2ccccc2)cc1` (configuration not stated): the outcome was inactive.
The result for `COC(=O)c1c(NC(=O)CN(c2ccc(C)c(C)c2)S(C)(=O)=O)sc2c1CCCC2` reads “inactive”.
Regarding `CC(C)(C)Nc1c(-c2cccs2)nc2ccccn12`, the outcome was inactive.
Then `Cc1onc(-c2ccccc2)c1C(=O)NNC(=S)NC(=O)c1ccc(F)cc1`, with “inactive”; and `COc1cccc(CCNC(=O)COc2cccc3c2OC(C)(C)C3)c1`, with “inactive”.
The result for `COc1ccc(-n2c(SCC(=O)NCc3ccco3)nnc2-c2c[nH]c3ccccc23)cc1` reads “inactive”; that for `CCS(=O)(=O)c1ccc2c(c1)N(S(=O)(=O)c1ccccc1)CC(C(=O)O)O2` (configuration not stated), “inactive”.
In the case of `Cc1nn(C(=O)c2ccoc2C)c(N)c1-c1ccccc1`, the outcome was inactive.
On to `O=C(COC(=O)C1CCN(S(=O)(=O)c2ccc3c(c2)OCCO3)CC1)Nc1ccccc1OC(F)F`, for which the result was inactive.
For `CC(=O)N(C)c1ccc(NC(=O)C(F)(F)F)cc1`, the outcome was inactive.
With `O=C(CC(O)(C(F)(F)F)C(F)(F)F)Nc1ccc(Cl)c(Cl)c1`, the result was inactive.
With `O=C(CCN1CCc2ccccc2C(O)(c2ccccc2)C1)c1ccc2c(c1)OCCO2` (configuration not stated), the outcome was inactive.
`COc1ccc(C2SCCN2S(=O)(=O)c2ccccc2)cc1OC` (configuration not stated): the result was inactive.
Turning to `CCc1cc2c(SCC(=O)Nc3ncc(Cl)c(C)c3Cl)ncnc2s1`, the result was inactive.
With `CCOC(=O)c1c(NC(=O)CNC2CCCc3ccccc32)sc(C(N)=O)c1C` (configuration not stated), the outcome was inactive.
The result for `O=S(=O)(c1ccc2ccccc2c1)N1CCN(S(=O)(=O)N2CCOCC2)CC1` reads “inactive”; that for `Cc1cc(=O)oc2cc(NC(=O)C3CC(=O)N(Cc4ccccc4)C3)ccc12` (configuration not stated), “inactive”.
Then `CCN(C(=O)CSc1nnc2ccccn12)C1CCS(=O)(=O)C1` (configuration not stated), with “inactive”.
For the molecule `CC(=O)N(C1=C(Cl)C(=O)c2ccccc2C1=O)c1ccc(C(=O)O)cc1`, the outcome was inactive.
Then `COc1ccc(C(=O)CSc2n[nH]c(N)n2)cc1`, with “inactive”; and `O=C(Nc1ccccc1)c1nnsc1S(=O)(=O)c1ccc(Cl)cc1`, with “inactive”; and `Cc1ccc2cc(/C=N/Nc3ccc(C(=O)O)cc3)c(Cl)nc2c1`, with “inactive”.
Turning to `c1ccc(-c2[nH]ncc2-c2nc3ccccc3[nH]2)cc1`, the outcome was inactive.
Then `COc1ccccc1Oc1nc(-c2cccnc2)nc2ccccc12`, with “inactive”; and `O=c1c2cc(Br)ccc2nc(-c2cccc(Cl)c2)n1O`, with “inactive”; and `COc1ccc([N+](=O)[O-])cc1NC(=O)COC(=O)/C=C/c1ccco1`, with “inactive”.
Turning to `C=CCSc1nc(Cc2ccc(Cl)cc2)nc2ccccc12`, the result was inactive.
On to `NC(=O)c1c(Nc2nc3c(F)cccc3s2)sc2c1CCCC2`, for which the outcome was inactive.
Then `CCN(CC)CC(=O)Nc1nn(-c2ccccc2)nc1C(N)=O`, with “inactive”; and `Cc1ccc(C(=O)COC(=O)CCN2C(=O)C3C4CC(C(Br)C4Br)C3C2=O)cc1` (configuration not stated), with “inactive”; and `Cc1ccc(-n2cnc3ncnc(-c4ccccc4)c32)cc1`, with “inactive”.
For the molecule `CCOC(=O)Nc1ccc2c(c1)N(C(=O)CCN1CCN(CCO)CC1)c1ccccc1CC2`, the outcome was inactive.
Turning to `O=C(NC1CCCCC1)C1c2ccccc2C(=O)N1Cc1ccco1` (configuration not stated), the outcome was inactive.
Turning to `Cc1cc2oc3ccc(NCCC4CCCN4C)cc3c(=O)c2cc1C` (configuration not stated), the result was inactive.
As to `COCCCNC(=O)C1CCN(c2ccc(N3CCOCC3)nn2)CC1`, the result was inactive.
The result for `Cc1cc(Br)ccc1NC(=O)c1cnc(N2CCN(c3ccccn3)CC2)c2ccccc12` reads “inactive”; that for `Cc1ccc(S(=O)(=O)N(C)c2nc3ccccc3n3c(C(C)C)nnc23)cc1`, “inactive”; that for `CC1CCN(S(=O)(=O)c2nnc(NC(=O)COc3ccccc3F)s2)CC1`, “inactive”.
Then `Cc1ccc(-c2nn(C(C)(C)C)c3ncnc(N)c23)cc1`, with “inactive”; and `CCC1CCCCN1CCNC(=O)c1[nH]c(C)c(C(C)=O)c1C` (configuration not stated), with “inactive”.
Consider `O=C(CSc1ncccn1)NC(=O)NCc1ccccc1`, for which the result was inactive.
For the molecule `CC1CCCCN1S(=O)(=O)c1ccc(C(=O)Nc2nnc(-c3cccs3)o2)cc1` (configuration not stated), the result was inactive.
Turning to `O=C(Nc1nc2c(F)cc(F)cc2s1)C1COc2ccccc2O1` (configuration not stated), the result was inactive.
Turning to `O=C1C(=O)N(CC2COc3ccccc3O2)c2ccccc21` (configuration not stated), the outcome was inactive.
Regarding `COc1cccc(CNC(=O)C2CCN(S(=O)(=O)c3cccc4cccnc34)CC2)c1`, the outcome was inactive.
For `COc1ccc(C(=O)NC(=S)NNC(=O)CCc2ccccc2)cc1`, the outcome was inactive.
As to `CCOC(=O)C1=C(O)/C(=C/c2cc(C)n(-c3ccccc3)c2C)N=C1C`, the outcome was inactive.
As for `Cc1ccc2nc(Nc3ccccc3)cc(C)c2c1`, the outcome was inactive.
Then `Cc1ccc(Cc2cnc(N)s2)o1`, with “inactive”; and `O=C(CSc1nncn1-c1cccnc1)N1CCOCC1`, with “inactive”.
On to `COc1ccc(OC)c(C(=O)c2ccc(Cl)cc2)c1`, for which the outcome was inactive.
Consider `CCCc1cc(=S)n2c([nH]c3ccccc32)c1C#N`, for which the result was inactive.
For `Nc1cc(OC(=O)c2ccccc2Br)nn1S(=O)(=O)c1ccccc1`, the result was inactive.
Turning to `CC(C)(C)n1c(=O)[nH]c2c(c1=O)CCC2`, the result was inactive.
As to `CCOC1CCCCC1NS(=O)(=O)c1ccc(Cl)cc1` (configuration not stated), the outcome was inactive.
Turning to `C=CCOc1cccc(C2C(C(=O)c3ccc(C)o3)=C(O)C(=O)N2c2nnc(C)s2)c1` (configuration not stated), the outcome was inactive.
The result for `Cc1cccc(-n2c(Cc3cc(=O)[nH]c(=O)[nH]3)nnc2SC(C)C)c1` reads “inactive”; that for `O=C1CCCc2c1nc(-c1cccc(Cl)c1)n2O`, “inactive”.
Take `Cc1nc(N2CCN(c3ccccn3)CC2)c2c(C)c(C(=O)Nc3ccc(F)c(Cl)c3)sc2n1`: the result was inactive.
The result for `Cc1cc(C)n(CCNC(=O)CC2C(=O)NCCN2Cc2ccc(C)o2)n1` (configuration not stated) reads “inactive”.
Then `COc1ccc(S(=O)(=O)N2CCN(C(=O)NC3CCCCC3)CC2)cc1`, with “inactive”; and `CCCCC(=O)Nc1ccc2c(c1)C(=O)NC2=O`, with “inactive”; and `Cc1nn(-c2ccccc2)c(C)c1NC(=O)COc1ccc(Cl)cc1Cl`, with “inactive”.
Turning to `Cc1ccc(-n2[nH]c(C)c(/C=N/N3C(=O)c4cccc5cccc(c45)C3=O)c2=O)cc1`, the outcome was inactive.
Then `COC(=O)Cc1cc(=O)n(-c2nc3ccccc3s2)[nH]1`, with “inactive”.
Turning to `O=C1C(Cc2ccc(O)cc2)NC(=S)N1Cc1ccccc1` (configuration not stated), the result was inactive.
Consider `Clc1ccc(C=NC23CN4CN(CN(C4)C2)C3)cc1`, for which the result was inactive.
Take `CC(C)CC(=O)NC(=S)NNC(=O)c1cccc([N+](=O)[O-])c1`: the outcome was inactive.
In the case of `Cc1[nH][nH]c(=O)c1C(c1ccc(-c2ccc(Cl)cc2)o1)c1c(C)[nH][nH]c1=O`, the result was inactive.
On to `O=C(Oc1ccc(C(=S)N2CCOCC2)cc1)c1ccc(F)cc1`, for which the outcome was inactive.
For the molecule `COC(=O)c1ccc(C2C3=C(Nc4nnnn42)c2ccccc2OC3)cc1` (configuration not stated), the outcome was inactive.
For the molecule `Clc1ccc(-c2nc3ccccn3c2CN2CCSCC2)cc1`, the outcome was inactive.
For the molecule `CCOCc1nnc(NC(=O)CCC2CCCCC2)s1`, the result was inactive.
Take `Cc1ccc2nc(-c3ccc(NC(=O)CN(C)S(=O)(=O)c4ccccc4)cc3)sc2c1`: the outcome was inactive.
Then `Cc1ccc(N/C(N)=N/c2nc(C(F)(F)F)cc(C(F)(F)F)n2)cc1`, with “inactive”; and `Cc1cccc(NC(=O)C(C)N2C(=O)C3C4CC(C(Br)C4Br)C3C2=O)c1` (configuration not stated), with “inactive”.
Then `O=c1cc(CSc2ccccn2)nc(N2CCN(c3ccccc3)CC2)[nH]1`, with “inactive”; and `CCN(c1cccc(C)c1)S(=O)(=O)c1ccc(-c2coc(C)n2)cc1`, with “inactive”.
As for `CC(C)CC(=O)N/C(N)=N/c1nc2ccccc2s1`, the outcome was inactive.
As for `Cc1nn(-c2ccccc2)c2c1C(c1ccc(F)cc1)C(C#N)=C(N)O2` (configuration not stated), the result was inactive.
With `CCOc1ccc(C(=O)NC2CCN(S(=O)(=O)CC)CC2)cc1`, the result was inactive.
Take `CCOC(=O)CNC(=O)CSc1nc2cccnc2n1CC`: the outcome was inactive.
Take `Cc1nc(C)c(-c2csc(NCCc3ccccc3)n2)s1`: the result was inactive.
`C(=N\n1cnnc1)/c1cccnc1`: the outcome was inactive.
As for `Cc1cccc(NC(=O)COc2ccccc2C)n1`, the result was inactive.
`O=C(Nc1ccc(Br)cc1F)C1CC(=O)N(C2CCCCC2)C1` (configuration not stated): the outcome was inactive.
Turning to `COc1ccc(Cc2nc(-c3ccccn3)no2)cc1OC`, the result was inactive.
In the case of `COC(=O)c1ccc(COC(=O)C2CCN(S(=O)(=O)c3c(Cl)cccc3Cl)CC2)o1`, the result was inactive.
Turning to `COCC(C)NC(=O)c1ccc(Cl)c(Cl)c1` (configuration not stated), the result was inactive.
Turning to `CCOc1ccc(C2=CC(c3ccccc3)n3ncnc3N2)cc1` (configuration not stated), the outcome was inactive.
`CCOC(=O)Cc1csc(SCc2cc(=O)oc3cc(O)ccc23)n1`: the result was inactive.
As to `O=C(Nc1ccc(Cl)cc1)Nc1ccc(Oc2cccnc2)nc1`, the result was inactive.
As for `O=C(COc1ccc(Cl)cc1)NC(=S)Nc1ccccc1N1CCOCC1`, the result was inactive.
With `N#CC1=C(N)Oc2c(sc3ccccc23)C1c1ccco1` (configuration not stated), the result was inactive.
As to `O=C(CN1CCN(c2ccccn2)CC1)NC1CCCCC1`, the outcome was inactive.
The result for `COc1ccc(S(=O)(=O)N2CCOCC2)c(C)c1C` reads “inactive”; that for `Cc1cc2ncn(CCCCOc3ccccc3)c2cc1C`, “inactive”; that for `CCN(CC)c1ccc2oc(=O)c(C)nc2c1`, “inactive”.
The result for `CN1C(CC(=O)Nc2ccc(Br)cc2)c2ccccc2CC1(C)C` (configuration not stated) reads “inactive”.
Turning to `COc1ccc(C(=O)NC(=S)NC2CCCCC2)cc1`, the outcome was inactive.
Then `O=C(Nc1ccccc1Cl)N1CCN(c2ccc3nncn3n2)CC1`, with “inactive”; and `COC(=O)c1c(NC(=O)c2c(Cl)cnn2C)sc(C)c1C`, with “inactive”; and `CCOC(=O)c1[nH]c2ccc(C)cc2c1N=C(C)N(C)C`, with “inactive”.
Then `Cc1cccc(Cn2cnc3c(N)c(C)c(C)cc32)c1`, with “inactive”; and `Cc1ccc(OC(=O)c2cc3ccccc3o2)cc1`, with “inactive”.
Then `CCOC(=O)c1cn(Cc2cccc(C)c2)nn1`, with “inactive”; and `C=CCNC(=O)c1csc(-c2ccccc2)n1`, with “inactive”.
As to `O=C(c1cccs1)C1C(c2ccc(Br)cc2)NC(=S)NC1(O)C(F)(F)F` (configuration not stated), the result was inactive.
For the molecule `CC(=O)Nc1ccc(OC(=O)COc2ccc(Br)cc2)cc1`, the result was inactive.
For `O=C(c1ccc(O)cc1)c1ccc(C(=O)O)c(C(=O)O)c1`, the result was inactive.
For the molecule `O=C1Cc2ccccc2Sc2ccc(Cl)cc21`, the result was inactive.
In the case of `CC(Oc1ccc(F)cc1)C(=O)Nc1ccccc1C(=O)NC1CC1` (configuration not stated), the outcome was inactive.
For the molecule `O=C(c1ccc(OC2CCN(C(=O)c3cccnc3)CC2)cc1)N1CCCCCC1`, the result was inactive.
Consider `O=C(COC(=O)c1ccc(NS(=O)(=O)c2cccs2)cc1O)Nc1ccc(F)cc1`, for which the result was inactive.
In the case of `COc1cc(C(F)(F)F)nc2c(Br)c(C(C)(C)C)nn12`, the result was inactive.
The result for `Cc1cc(Nc2cc(N3CCN(C)CC3)nc(Sc3ccc(NC(=O)C4CC4)cc3)n2)n[nH]1` reads “inactive”; that for `CC(=O)N1c2ccc(S(=O)(=O)N3CCCC(C(=O)Nc4cccc(Cl)c4)C3)cc2CC1C` (configuration not stated), “inactive”.
For `CCCCOC(=O)CNc1nnc(SCC(=O)OCC)[nH]c1=O`, the outcome was inactive.
The result for `COc1ccc(OC)c(Nc2nc3ccccc3n3cnnc23)c1` reads “inactive”; that for `Fc1cccc(Cl)c1COc1ccc(-c2nnco2)cc1`, “inactive”.
